From PubChem BioAssay AID2551 (National Center for Advancing Translational Sciences (NCATS), 2010)
Values joined by “and” are separate entries in the source; they are usually repeats but may differ in a detail not shown here. Identical values can stand only once. In all, about 310,000 compounds went through this assay and about 17,000 (5.5%) were called active. Another 11% or so got no clear call; they are omitted. This excerpt belongs to a sample that is enriched for actives. Unmarked numbers belong to inactive results. The call rests on the fitted dose curve; in most records, active means well fitted inhibition curve with a large enough effect; inconclusive means small, poorly fitted or top-dose-only effect, or effect the other way; inactive means no such curve, though single readings can be large or run the other way.

These compounds were tested against Nuclear receptor ROR-gamma (Mus musculus) (UniProt P51450) (assay: qHTS for inhibitors of ROR gamma transcriptional activity). Settings: Drosophila S2 Gal4-RORgamma UAS-luciferase reporter, 20 h; series mostly up to 53.6 µM; activity change, negative = inhibition: at the top concentration.
Nuclear receptor ROR-gamma (Mus musculus), sequence (P51450 whole entry, looked up, the tested form may be a part): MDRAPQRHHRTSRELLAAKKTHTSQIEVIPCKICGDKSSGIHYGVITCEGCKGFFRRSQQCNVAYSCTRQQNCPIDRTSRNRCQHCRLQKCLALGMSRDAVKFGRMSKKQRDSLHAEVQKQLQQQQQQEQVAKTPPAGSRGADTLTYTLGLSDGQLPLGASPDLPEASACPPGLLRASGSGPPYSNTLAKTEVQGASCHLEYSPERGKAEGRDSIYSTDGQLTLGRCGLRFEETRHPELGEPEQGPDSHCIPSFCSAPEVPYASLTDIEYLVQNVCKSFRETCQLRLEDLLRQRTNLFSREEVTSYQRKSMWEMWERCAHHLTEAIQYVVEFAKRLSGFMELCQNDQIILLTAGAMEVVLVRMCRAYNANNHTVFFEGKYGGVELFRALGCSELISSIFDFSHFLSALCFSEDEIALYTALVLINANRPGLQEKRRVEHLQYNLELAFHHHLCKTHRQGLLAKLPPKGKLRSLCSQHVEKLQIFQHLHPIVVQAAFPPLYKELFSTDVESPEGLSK
Source text: NIH Molecular Libraries Probe Production Network [MLPCN] NIH Chemical Genomics Center [NCGC] MLPCN Grant: R03 DA026211-01 Assay Provider: Dan Littman, New York University Assay Overview: The retinoic acid-related orphan receptor (ROR) gamma is a transcription factor that has a central role in the differentiation of Th17 cells, a subset of T helper cells that secrete the inflammatory cytokines IL-17, IL-17F, and IL-22. Th17 cells have been implicated in graft versus host disease, autoimmune disease and asthma. ROR gamma is induced in naive T helper cells in the presence of TGF-beta combined with IL-6, IL-21, or IL-23, and thereafter directs the expression of the Th17 lineage cytokines. To study the mechanism of action of ROR gamma, an insect cell-based assay was screened. This Drosophila Schneider cell line was stably transfected with two vectors: a gene expressing a fusion of the Gal4 DNA binding domain and ROR gamma transactivation domain under the control of the metallothionine promoter and a Photinus luciferase reporter regulated by the Gal4 binding site enhancer, UAS. […] Small molecule inhibitors of ROR gamma activity are detected by a decrease in luciferase reporter activity.
Assay Protocol Summary: For screening, 600 cells in 4 uL/well were dispensed into white solid 1536-well plates (Grenier) using a solenoid-based dispenser. Following transfer of 23 nL compound or DMSO vehicle by a pin tool, the plates were incubated 1 hr at ambient temperature, and 1 uL/well copper sulfate (700 uM final concentration) was added. The plates were centrifuged 15 s at 1000 RPM and incubated 20 hr at ambient temperature. After addition of 1.5 uL Photinus luciferase detection reagent, the plates were incubated 10 min at ambient temperature and then read by an ViewLux (Perkin Elmer) to detect luminescence. Keywords: NIH Roadmap, MLPCN, MLI, MLSMR, qHTS, NCGC, qHTS, nuclear hormone receptor, retinoic acid-related orphan receptor, ROR gamma
Further: nearly all actives have a fitted effect of over 60% in size.
On the % scale 0 is the no-effect control and ±100 the full control effect; potency means the concentration at half of the fitted maximal effect.

Structure (SMILES)	activity change, negative = inhibition [%]	Potency
COc1cccc(NC(=O)N2CCC(NC(=O)C(Cc3cccc(C)c3)NC(C)=O)CC2)c1 (centres undefined)	-5.25	–
Cc1cccc(-c2nc(CS(=O)CC(=O)NC(C)CCc3ccccc3)c(C)o2)c1 (centres undefined)	43.4	–
CCN(CC)c1ccc(C(=O)NNC(=O)CCc2nc3ccccc3c(=O)[nH]2)cc1	18.7	–
Cc1ccccc1NC(=O)c1ccccc1NS(=O)(=O)c1cccc2cccnc12	-10.1	–
CN(C)CCCN(C(=O)COc1ccccc1)c1nc2c(Cl)cccc2s1	-9.36	–
O=[N+]([O-])c1ccccc1S(=O)(=O)Nc1cccc2cccnc12	–	501 nM (active) and 708 nM (active)
CCn1c(C(O)c2cc(OC)ccc2OC)nc2ccccc21 (centres undefined)	-4.76	–
O=c1c2cc(Br)ccc2nc(-c2cccc(Cl)c2)n1O	–	12.6 µM (active)
Cc1ccc(Sc2cc(C(=O)c3ccccc3C(=O)O)ccc2[N+](=O)[O-])cc1	13	–
COc1ccc(CCNC(=O)C2CCCN2C(=O)Nc2ccccc2)cc1OC (centres undefined)	-13.3	–
Cc1ccc(CS(=O)(=O)CCC(=O)NCc2ccc(F)cc2)cc1	13.8	–
CC1Cc2cc(/C(O)=C3\C(=O)C(=O)N(Cc4cccnc4)C3c3ccccc3F)ccc2O1 (centres undefined)	-7.77	–
N#C/C(C(=S)Nc1ccccc1)=C1/NN=C(N2CCOCC2)N1c1ccccc1	–	1.26 µM (active)
COc1ccc(CCNS(=O)(=O)c2ccc(F)cc2)cc1OC	18.7	–
O=C(NCCc1ccccc1)C1CC1	-14.5	–
CCCC(=O)N(CCc1ccccc1)Cc1nc2ccccc2c(=O)[nH]1	15.3	–
O=C(NCC(=O)N1CCN(c2ccccc2O)CC1)c1ccc2ccccc2c1	6.01	–
O=C1CCC(C(=O)Nc2ccc(OC(F)F)cc2)N1 (centres undefined)	5.33	–
O=C(N/N=C/c1ccccn1)c1cccnc1	-45.9	–
CCc1nc2cccnc2n1-c1ccc(C(=O)O)cc1	14.3	–
O=C(Nc1ccc2c(c1)OCCO2)c1cnccn1	-26.5	–
Cc1ccnc(N2CCCC(C(=O)NC3CC3)C2)n1 (centres undefined)	1.65	–

Structure (SMILES)	activity change, negative = inhibition [%]	Potency
CCCCCn1c(=O)c(C(=O)OCC)c(Cl)c2ccccc21	4.9	–
NS(=O)(=O)c1ccc(CNC(=O)c2cccc(Oc3ccccc3)c2)cc1	-1.73	–
COc1ccc(CN(C)C(=S)Nc2ccc(Cl)cc2Cl)cc1	–	17.8 µM (active)
O=C(Nc1nnc(-c2ccco2)o1)c1ccc(S(=O)(=O)N2CCOCC2)cc1	–	1.78 µM (active)
CN(Cc1ccc2nsnc2c1)Cc1nc(Cc2cccc(F)c2)no1	5.49	–
CN(c1ccc(OCC(=O)O)cc1)S(=O)(=O)c1ccc2ccccc2c1	-8.22	–
COc1ccc(CC(=O)Nc2ccc(C(=O)NC(C)(C)C)cc2)cc1	6.08	–
COc1ccc(/C=N/NC(=O)c2cccc(C(F)(F)F)c2)cc1	–	12.6 µM (active)
COc1cc(/C=N/O)cc(Br)c1OCc1cccc(Cl)c1	–	10 µM (active)
O=C(N/N=C/c1cc(Cl)cc([N+](=O)[O-])c1O)C(O)(c1ccccc1)c1ccccc1	–	1 µM (active)
Cc1ccc(C(=O)NC(=S)NCc2cccnc2)cc1	-1.51	–
COCCn1c(SCC(=O)N2CCCCCC2)nc2c(c1=O)SCC2	4.84	–
Cc1cccc(C(=O)NC(=S)N2CCN(c3ccc([N+](=O)[O-])cc3)CC2)c1	–	0.447 µM (active)
O=C(O)c1cccc(S(=O)(=O)Nc2ccc(O)cc2Sc2nc3ccccc3s2)c1	–	10 µM (active)
Cn1c(=O)c2c(nc(NCCc3ccccc3)n2Cc2ccccc2)n(C)c1=O	–	11.2 µM (active)
CC(C)=CCN1CCN(Cc2cc3ccccc3[nH]2)CC1CCO (centres undefined)	3.24	–
CC(C)(C)C(=O)Cn1c(NCCO)nc2ccccc21	20.4	–
O=C(NCCCN1CCOCC1)c1cc(-c2cccc(O)c2)on1	-16.9	–
CC(C)(C)c1ccc(/C=C/C(=O)NCCCn2ccnc2)cc1	9.01	–
COc1ccc(-n2c(C)cc(C(=O)CSc3nnc(-c4cccs4)o3)c2C)cc1	-33.4	–
CCN(CC)CCCNC(=O)c1c(O)c2cc(F)cc3c2n(c1=O)C(C)CC3 (centres undefined)	-23	–
CCOc1ccc2[nH]c(C(=O)N/N=C/c3cccc(OC)c3OC)cc2c1	-15.4	–

Structure (SMILES)	activity change, negative = inhibition [%]	Potency
COc1ccc(Cl)cc1C(=O)NNC(=S)NC(=O)/C=C/c1ccco1	–	3.98 µM (active)
COc1ccc(CCNS(=O)(=O)c2cn(C)nc2C)cc1	0.968	–
O=[N+]([O-])c1cc(C(F)(F)F)ccc1NCCc1ccncc1	21.3	–
COc1ccc(C(C)NC(=O)C23CC4CC(CC(C4)C2)C3)cc1 (centres undefined)	7.13	–
NNC(=O)c1ccc(Cl)cc1Cl	-13.6	–
CC(Sc1nncn1C)C(=O)Nc1cc(C(F)(F)F)ccc1N1CCOCC1 (centres undefined)	11.5	–
COc1ccc2[nH]c(=O)c(C3c4cc(OC)c(OC)cc4CCN3C(=O)c3ccco3)cc2c1 (centres undefined)	-0.908	–
CCc1ccc(NC(=O)CS(=O)CC(=O)NCCCc2ccccc2)cc1 (centres undefined)	-11.9	–
O=c1cc(N2CCCCC2)c(-c2ccccc2)nn1Cc1cccc(F)c1	-0.464	–
Cc1ccccc1CN1CCC(C(=O)Nc2ccc(Oc3cccnc3)cc2)CC1	5.98	–
CC(=O)NCCc1ccc(S(=O)(=O)Nc2ccc(C)c(S(=O)(=O)N3CCOCC3)c2)cc1	-14.7	–
Cc1cccc(C(=O)OCC(=O)Nc2ccc(F)cc2)c1	-5.24	–
Cc1cc(=O)oc2c3c(cc(OCC(=O)NCc4ccccn4)c12)OC(C)(C)CC3	5.08	–
O=C1CCC(C(=O)N2CCC(O)(c3ccccc3)CC2)CN1CCc1ccccc1 (centres undefined)	1.71	–
CC(OC(=O)c1ccc2noc(-c3ccccc3)c2c1)C(N)=O (centres undefined)	29.6	–
COc1cc(/C=N\NC(=O)c2nonc2N)c(OC)cc1Br	-6.29	–
Cc1ccc(S(=O)(=O)NCCC(=O)Nc2cccc(S(N)(=O)=O)c2)cc1C	-17.4	–
Cc1nc(-c2ccccc2)sc1C(=O)/C=C/N(C)C	1.56	–
CCCc1ccc(OCC(=O)NNC(=S)NC(=O)c2ccco2)cc1	–	12.6 µM (active)
O=C(Nc1ccc(Br)cc1)c1cc(S(=O)(=O)Nc2ccccn2)ccc1Cl	-0.848	–
COc1ccc2c(CC(=O)N3CCc4cc(OC)c(OC)cc4C3)coc2c1	40.6	–
CCOC(=O)c1cc2ccccc2n1CC(=O)c1ccccc1	0.755	–

Structure (SMILES)	activity change, negative = inhibition [%]	Potency
O=C(CN1C(=O)CSC1=O)N1CCCC(Nc2ccc(F)cc2)C1 (centres undefined)	18	–
O=C(CN1CCCCCC1)Nc1ccc(S(=O)(=O)N2CCCCC2)cc1	-0.816	–
Cc1ccc(N2C(=O)CN=C2Nc2nc(C)cc(C)n2)cc1	-23.8	–
CCOc1cc(NC(=O)Nc2ccccc2)c(OCC)cc1NC(=O)CC	40.9	–
CN(C)CCSc1nc(N)c2c3c(sc2n1)COC(C)(C)C3	-36.3	–
Cc1cccc(/C(N)=N/OC(=O)c2ccccc2Cl)c1	–	0.251 µM (active)
C=CC(=O)c1ccc2ccccc2c1	–	0.631 µM (active)
Cc1ccc(C)c(NC(=O)c2cc(-c3cc(C)cc(C)c3O)n[nH]2)c1	9.87	–
Cn1c(=O)c2sccc2n(Cc2ccc(Br)cc2)c1=O	61.6	–
CC1CC(C)CN(S(=O)(=O)c2cccc3nonc23)C1 (centres undefined)	-6.89	–
Cc1ccnc(Nc2nc3ccccc3s2)n1	-0.115	–
O=C(N/N=C/c1ccccn1)c1cccc(NC(=O)c2ccc(Cl)cc2)c1	-27.8	–
Cc1cc(C)c2nc(N3CCC(C(=O)NCCN4CCOCC4)CC3)sc2c1	7.01	–
CC(=O)NCC(=O)N1CCCC(C(=O)c2ccc3c4c(cccc24)CC3)C1 (centres undefined)	29.4	–
COc1cccc(C2c3[nH]c4ccccc4c3CCN2Cc2cccc(C)n2)c1 (centres undefined)	–	12.6 µM (active)
Cc1ccccc1NC(=S)NC(=O)Cc1ccc(Cl)cc1	–	7.94 µM (active)
COCc1ccc(CN2CCC(Oc3ccc(C(=O)NCc4ccccn4)cc3)CC2)o1	-7.56	–
S=c1[nH]nc(-c2ccc(Cl)cc2)n1CC1CCCO1 (centres undefined)	–	11.2 µM (active)
c1ccc(-c2cc(-c3ccccc3)[nH]n2)cc1	14.3	–
COc1cc2[nH]c(=O)n(CCC(=O)NC3CCN(Cc4ccccc4)CC3)c(=O)c2cc1OC	-7.87	–
COC(=O)c1ccccc1NC(=O)c1cncc(Br)c1	-5.09	–
COc1cc(N=Cc2c(O)[nH]c3ccccc23)cc(OC)c1OC	-6.6	–

Structure (SMILES)	activity change, negative = inhibition [%]	Potency
NC(=O)c1cc(S(=O)(=O)N2CCCC2)ccc1OCc1ccc(F)cc1	13.3	–
Cc1cccc(-c2cc(=O)c3cc(C)ccc3o2)c1	-18.1	–
O=C(CCCN1C(=O)/C(=C\c2ccccc2)SC1=S)Nc1ccccc1O	-38.6	–
Cc1ccc2c(c1)c1ncn(CCC3=CCCCC3)c(=O)c1n2C	4.27	–
O=C(CCc1nnc2ccc(NCCCN3CCCC3=O)nn12)NCc1ccccc1Cl	-9.05	–
CC(C)C[C@H]1CN=C(Nc2ccccc2)N1CC1CCCCC1	-2	–
Cc1ccc([N+](=O)[O-])cc1S(=O)(=O)N1CCCN(C)CC1	-22.4	–
O=C(Cc1ccccc1)Nc1cccc(NC(=O)c2ccccc2)c1	28.4	–
CC(C)/C=N/NC(=O)c1cc(Br)ccc1O	–	10 µM (active)
O=C(c1ccc(Cl)cc1)n1cnc2ccccc21	-14.8	–
COc1ccc(CCNC(=O)CCc2cn(C)c3ccccc23)c(OC)c1	-12.4	–
CCOc1ccc(OCC(=O)Nc2c3c(nn2C(C)(C)C)CS(=O)(=O)C3)cc1	-13.8	–
COc1ccc(N2CCN(C(=O)c3ccc(N4CCCCS4(=O)=O)cc3)CC2)cc1	29.1	–
CCOc1cc2[nH]c(=S)n(Cc3ccc(C(=O)NCCOC)cc3)c(=O)c2cc1OCC	-43.7	–
COc1ccc(CCNC(=O)CS(=O)(=O)Cc2nc(-c3ccc(C)cc3)oc2C)cc1OC	-11.7	–
CCOC(=O)c1ccc(NC(=O)c2nc[nH]c2C(=O)N[C@@H](CCCCNC(=O)OC(C)(C)C)C(=O)OC(C)(C)C)cc1	–	11.2 µM (active)
C=CCn1c(SCC(=O)NC23CC4CC(CC(C4)C2)C3)nc(O)cc1=O	34	–
COc1ccc2nc(Nc3nc(-c4cc5ccccc5oc4=O)cs3)sc2c1	–	7.08 µM (active)
COCCn1c(=S)[nH]c2cc(C(=O)NCCc3ccc(OC)c(OC)c3)ccc2c1=O	-10.7	–
Cn1cc(CCC(=O)NC2CC2)c2ccccc21	-22.2	–
O=C(Nc1ccccc1)C1CC(=O)n2c(nc3ccccc32)N1 (centres undefined)	-22	–
